Assay outcomes (PubChem)
Hits are enriched below; roughly 4% of the tested compounds scored in any of these assays.
NR3A LBD binder – modulates the human NR3A ligand-binding domain; AID 1259313; Tm shift relative to glycine control, % at 25 µM; NR3A LBD differential scanning fluorimetry, Tm shift; 0% = protein alone, 100% = glycine-bound protein; 340,000 compounds, 2.5% hits;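 active = melting temperature shift of at least 10% of the positive control shift, at one fixed dose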
ADAM17 inh – inhibits human ADAM17; inhibition, % at 6.95 µM; 370,000 compounds, 0.83% hits; P78536; recombinant ADAM17, EDANS/DABCYL FRET peptide cleavage;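 active = inhibition above the mean of compounds lying between control limits plus 3 SD, set per campaign, cut at about 8.5% in these data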;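 note: 0% = DMSO-only wells as the low control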
Target sequence (P78536 215-824 limits assumed): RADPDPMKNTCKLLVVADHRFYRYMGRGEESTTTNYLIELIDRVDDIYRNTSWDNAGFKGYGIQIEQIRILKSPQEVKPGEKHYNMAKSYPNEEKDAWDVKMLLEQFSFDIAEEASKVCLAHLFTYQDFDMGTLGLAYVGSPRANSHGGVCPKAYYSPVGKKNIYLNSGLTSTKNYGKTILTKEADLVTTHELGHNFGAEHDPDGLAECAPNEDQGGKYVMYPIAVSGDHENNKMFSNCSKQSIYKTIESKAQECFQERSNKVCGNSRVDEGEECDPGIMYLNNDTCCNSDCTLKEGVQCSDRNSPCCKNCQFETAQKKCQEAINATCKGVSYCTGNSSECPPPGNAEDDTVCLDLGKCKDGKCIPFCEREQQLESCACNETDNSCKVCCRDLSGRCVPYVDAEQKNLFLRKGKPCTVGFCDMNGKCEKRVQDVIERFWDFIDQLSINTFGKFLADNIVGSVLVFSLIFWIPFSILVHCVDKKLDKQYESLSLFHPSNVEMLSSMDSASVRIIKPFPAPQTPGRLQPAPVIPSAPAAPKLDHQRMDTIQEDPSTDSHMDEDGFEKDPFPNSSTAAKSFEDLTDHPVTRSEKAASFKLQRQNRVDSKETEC
aDG glyco up – alpha-DG glycosylation activation; Pro5-aDG cells, alpha-DG glycosylation AlphaScreen (IIH6); 0% Pro5, 100% B10-LARGE cell signal; activation, % at 10 µM; 360,000 compounds, 0.22% hits;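 active = activation of at least 8% versus controls, or a plate z-score of at least 8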;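 note: Pro5 are CHO cells carrying HIG-tagged alpha-DG that lacks glycosylation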
ADAM10 inh – inhibits human ADAM10; recombinant ADAM10, EDANS/DABCYL FRET peptide cleavage, 3 h; inhibition, % at 7 µM; 370,000 compounds, 0.62% hits; O14672;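 active = inhibition above a per-campaign cutoff equal to the mean of compounds falling between control-based bounds plus 3 SD, cut at about 20% in these data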;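 note: 0% = DMSO wells while the 100% control is not disclosed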
FAS-TE inh – blocks the thioesterase domain of human fatty acid synthase; P49327; recombinant FAS-TE, OMFH fluorogenic substrate, fluorescence endpoint; inhibition, % at 15 µM; 360,000 compounds, 0.67% hits;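 active = compounds whose normalised, plate-corrected inhibition of enzyme fluorescence in the single-dose primary screen is 50% or more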;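 note: 0% = DMSO with enzyme and 100% = substrate without enzyme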
FAS-TE conf – confirmation of human fatty acid synthase thioesterase inhibitors; AID 624325; inhibition, % at 15 µM; shares compounds with FAS-TE inh; recombinant FAS-TE, OMFH fluorogenic substrate, fluorescence; 2,300 compounds, 45% hits;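 active = compounds inhibiting the enzyme by at least 50% at 15 µM in any one of the replicates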;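 note: 0% = enzyme with DMSO only and 100% = wells lacking enzyme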
Starred values were filed as active, the others as inactive.

`CCN(C(=O)COC(=O)c1cc(-c2cccc3ccccc23)nc2ccccc12)C1CCS(=O)(=O)C1` (configuration not stated) gave NR3A LBD binder -2, ADAM17 inh -13, aDG glyco up 0, ADAM10 inh -41, FAS-TE inh 60* and FAS-TE conf 32.
For COc1cc(OC)cc(N(C(=O)c2ccco2)C(C(=O)NC2CCCC2)c2ccc(N(C)C)cc2)c1 (configuration not stated) the results were NR3A LBD binder 2, ADAM17 inh -4, aDG glyco up 0, ADAM10 inh 2 and FAS-TE inh 21.
`CCOC(=O)c1c(C)[nH]c(C)c1C(=O)COC(=O)c1cc(OC)c(OC)cc1OC` gave NR3A LBD binder -1, ADAM17 inh -3, aDG glyco up 0, ADAM10 inh -1 and FAS-TE inh -4.
`N/C(=N\OC(=O)CC1CCCCC1)c1cccc([N+](=O)[O-])c1` gave NR3A LBD binder -2, ADAM17 inh 0, aDG glyco up 0, ADAM10 inh -2, FAS-TE inh 62* and FAS-TE conf 68*.
For COc1cccc(C(NC(C)=O)c2nc(-c3ccc(F)c(Cl)c3)cs2)c1 (configuration not stated) the results were ADAM17 inh 5, aDG glyco up 0, ADAM10 inh 12 and FAS-TE inh 49.
For CC(C)(C)NC(=O)NC(=O)COC(=O)C1CCN(S(=O)(=O)c2cccs2)CC1 the results were NR3A LBD binder 0, ADAM17 inh -4, aDG glyco up 0, ADAM10 inh 1, FAS-TE inh 53* and FAS-TE conf 46*.
Screening CCn1cc(CN2CCC(C(=O)Nc3cccc(-c4cccc(OC)c4)c3)CC2)cn1 returned NR3A LBD binder -4, ADAM17 inh -1, aDG glyco up 0, ADAM10 inh -3 and FAS-TE inh -4.
For CC(=O)Oc1ccc(-c2csc(Nc3ccc(S(N)(=O)=O)cc3)n2)cc1 the results were NR3A LBD binder 3, ADAM17 inh -4, aDG glyco up 0, ADAM10 inh 1 and FAS-TE inh 6.
Screening COc1cccc(C(=O)Nc2cccc(-c3nnc(-c4ccccc4)o3)c2)c1 returned NR3A LBD binder 7, ADAM17 inh 0, aDG glyco up 0, ADAM10 inh 6 and FAS-TE inh 24.
Screening Cc1cc(/C=N/n2cnnc2)c(C)n1-c1ccc(OCc2ccc(Cl)cc2)cc1 returned NR3A LBD binder -2, ADAM17 inh 6, aDG glyco up 5, ADAM10 inh 8 and FAS-TE inh -11.
For COc1cc(OC)c(NC(C)C(=O)NCc2ccccc2)cc1Cl (configuration not stated) the results were NR3A LBD binder -3, ADAM17 inh 0, aDG glyco up 0, ADAM10 inh -4 and FAS-TE inh 0.
O=C(CCSc1ccc(Cl)cc1)c1cccs1 was read as NR3A LBD binder 6, ADAM17 inh 0, aDG glyco up 2, ADAM10 inh 5 and FAS-TE inh 15.
For O=Cc1s/c(=N\S(=O)(=O)c2ccccc2)n(CCCCl)c1Cl the results were NR3A LBD binder 1, ADAM17 inh 2, aDG glyco up 0, ADAM10 inh 9, FAS-TE inh 76* and FAS-TE conf 83*.
For Cc1ccc(Cn2c(CCCO)nc3ccccc32)cc1 the results were NR3A LBD binder 0, ADAM17 inh -4, aDG glyco up 0, ADAM10 inh -1 and FAS-TE inh -3.
`COCCn1c(=NC(=O)c2ccc(S(=O)(=O)N3CCCc4ccccc43)cc2)sc2cc(S(C)(=O)=O)ccc21` gave NR3A LBD binder -6, ADAM17 inh -4, aDG glyco up 0, ADAM10 inh -8, FAS-TE inh 84* and FAS-TE conf 32*.
`COc1cccc(OCCOc2ccc(/C=C3/SC(=S)NC3=O)cc2)c1` gave NR3A LBD binder 10*, ADAM17 inh -1, aDG glyco up 0, ADAM10 inh 5, FAS-TE inh 68* and FAS-TE conf 40.
Screening O=C(CNc1cc(S(=O)(=O)N2CCOCC2)ccc1N1CCCC1)Nc1ccc(Cl)cc1F returned ADAM17 inh -3, aDG glyco up 0, ADAM10 inh -4 and FAS-TE inh 18.
Screening Cc1ccc(C(=O)CN(C(=O)c2ccc(Cl)c(Cl)c2)N2C(=O)C3C4C=CC(C4)C3C2=O)cc1 (configuration not stated) returned NR3A LBD binder -23, ADAM17 inh -3, aDG glyco up 0, ADAM10 inh -7, FAS-TE inh 61* and FAS-TE conf 30.
O=C(COC(=O)c1cc([N+](=O)[O-])ccc1N1CCOCC1)NC1CCCCC1 was read as NR3A LBD binder 1, ADAM17 inh 2, aDG glyco up 0, ADAM10 inh -1, FAS-TE inh 92* and FAS-TE conf 91*.
`CN(C)c1ccc(C=Cc2nccc3ccccc23)cc1` gave ADAM17 inh -8, aDG glyco up 0, ADAM10 inh -22 and FAS-TE inh -137.
O=C(CSc1nnc(-c2ccccn2)n1Cc1ccco1)c1ccc(-c2ccccc2)cc1 was read as NR3A LBD binder 1, ADAM17 inh 3, aDG glyco up 0, ADAM10 inh 6, FAS-TE inh 51* and FAS-TE conf 17.
For C[C@@]12C(=O)Nc3ccc(F)cc3C(=O)N1[C@H]1c3cc(Cl)ccc3OC[C@@H]1[C@@H]2c1ccccc1 the results were NR3A LBD binder -3, ADAM17 inh 2, aDG glyco up 0, ADAM10 inh 1, FAS-TE inh 85* and FAS-TE conf 35.
`Cc1[nH]c2ccccc2c1/C=N/Nc1ccc([N+](=O)[O-])cc1S(=O)(=O)Nc1ccc(Cl)cc1` gave NR3A LBD binder 9, ADAM17 inh 0, aDG glyco up 1, ADAM10 inh -8 and FAS-TE inh 17.
Screening CCc1cccc(C)c1NC(=O)COC(=O)c1cc([N+](=O)[O-])ccc1N1CCOCC1 returned NR3A LBD binder 3, ADAM17 inh -4, aDG glyco up 0, ADAM10 inh -5, FAS-TE inh 68* and FAS-TE conf 69*.
`Cc1ccc(S(=O)(=O)N2CCCOC2)cc1` gave NR3A LBD binder -2, ADAM17 inh -1, aDG glyco up 0, ADAM10 inh 1 and FAS-TE inh -10.
Cc1ccccc1NC(=O)CSc1nc(N)c(C#N)cc1C#N was read as NR3A LBD binder -2, ADAM17 inh -16, aDG glyco up 0, ADAM10 inh -37 and FAS-TE inh -2.
